Inconclusive results are not listed. The source made the active and inactive calls. Rule for the calls: active = hit-call score of the fitted dose curve at least 0.9, where 1 is the maximum; inconclusive = response in the unintended direction; inactive = score below 0.9.
Each compound was assayed against human Caspase 4 (CASP4), CASP4 (gene 837) (UniProt P49662) (assay: NVS_ENZ_hCASP4: NovaScreen (NVS) Enzymatic Assay for human Caspase 4 (CASP4) (AID 2283143)).
Sequence of human Caspase 4 (CASP4), CASP4 (gene 837) (P49662 whole entry, looked up): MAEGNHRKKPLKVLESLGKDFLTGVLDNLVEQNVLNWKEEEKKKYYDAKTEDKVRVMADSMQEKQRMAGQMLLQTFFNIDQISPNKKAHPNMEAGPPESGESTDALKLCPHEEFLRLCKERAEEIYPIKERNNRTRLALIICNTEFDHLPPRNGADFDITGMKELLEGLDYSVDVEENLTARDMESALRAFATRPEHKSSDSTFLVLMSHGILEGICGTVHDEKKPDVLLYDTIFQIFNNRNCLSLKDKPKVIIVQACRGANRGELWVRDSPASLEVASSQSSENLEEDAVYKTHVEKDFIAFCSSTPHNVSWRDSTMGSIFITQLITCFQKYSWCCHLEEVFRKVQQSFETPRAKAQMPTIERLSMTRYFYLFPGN
Protocol: NVS_ENZ_hCASP4 is a biochemical, single-readout assay that uses extracted gene-proteins from E. coli in a cell-free assay. Measurements were taken 2 hours after chemical dosing in a 96-well plate.NVS_ENZ_hCASP4 is one of one assay component(s) measured or calculated from the NVS_ENZ_hCASP4 assay. It is designed to make measurements of enzyme activity, a form of enzyme reporter, as detected with fluorescence intensity signals by Fluorescence technology.Data from the assay component NVS_ENZ_hCASP4 was analyzed into 1 assay endpoint. This assay endpoint, NVS_ENZ_hCASP4, was analyzed in the positive analysis fitting direction relative to DMSO as the negative control and baseline of activity. Using a type of enzyme reporter, loss-of-signal activity can be used to understand changes in the enzymatic activity as they relate to the gene CASP4. Furthermore, this assay endpoint can be referred to as a primary readout, because this assay has produced multiple assay endpoints where this one serves a enzymatic activity function. To generalize the intended target to other relatable targets, this assay endpoint is annotated to the protease intended target family, where the subfamily is cysteine protease.
Binding assays used specific radioligands (tritiated, iodinated) with non-radioactive competitive displacement ligands in agonist or antagonist protocols (as indicated) and various reference compounds and inhibitors to titrate specific binding to receptors and transporters. Most enzyme assays (CYPs, kinases, phosphatases, proteases, HDACs) used recombinant protein and specific substrates (fluorescence mostly, some colorimetric and radioactive) and inhibitors, followed by a biochemical separation of substrate and product. All assays for the biochemical HTS were initially run in duplicate at a single concentration (10 uM for CYP450 assays and 25 uM for all others). Assay-chemical combinations meeting a pre-defined threshold (e.g., 30% inhibition and other criteria defined below) were then run in singleton concentration-response format with maximum concentration of 20 uM for CYPs and 50 uM for all others. Each assay was run with positive and negative controls, and concurrent controls on every plate. The follow-up (secondary) screen tested active chemical-pairs in concentration series, as well as a few additional assays not tested in the primary screen, some selected negative inactives, and several cases re-run in the concentration series for confirmatory purposes.
In the case of `COc1cc(S(=O)(=O)O)c(C)cc1N=Nc1c(O)ccc2cc(S(=O)(=O)O)ccc12`, the AC50 is reported as 25 µM (active).
In the case of `Nc1ccc2c(c1)C(=O)c1ccccc1C2=O`, the AC50 is reported as 18.9 µM (active).
In the case of `Cc1nc(-c2ccc3c(c2)CCN(CCC2CCC(NC(=O)/C=C/c4ccc(F)cc4)CC2)CC3)no1` (configuration not stated), the outcome is reported as “inactive”.
`CCc1c(C(=O)NN2CCCCC2)nn(-c2ccc(Cl)cc2Cl)c1-c1ccc(Br)cc1` was tested, and the outcome was “inactive”.
With `CC1=C(/C=C/C(C)=C/C=C/C(C)=C/CO)C(C)(C)CCC1` the outcome was “inactive”.
`Cc1ccc(C(C)C)c(O)c1` was tested, and the outcome was “inactive”.
With `Cc1cccc([N+](=O)[O-])c1C` the outcome was “inactive”.
For `COc1cc(-c2nc(NC(=O)c3cc4cc(C)cc(C)c4n3CC(=O)O)sc2CCC2CCCCC2)c(OC)cc1Cl`, the AC50 was 14.3 µM (active).
`COc1ccc(S(=O)(=O)N2C(=O)[C@@](c3ccccc3OC)(N3C[C@H](O)C[C@H]3C(=O)N(C)C)c3cc(Cl)ccc32)c(OC)c1` was tested, and the outcome was “inactive”.
`CCCCc1ccc2c(n1)[C@@H](c1ccc(OC)cc1C[C@H](C)C(=O)O)[C@H](C(=O)O)[C@H]2c1ccc2c(c1)OCO2` was tested, and the outcome was “inactive”.
`O=c1c(O)c(-c2ccc(O)c(O)c2)oc2cc(O)cc(O)c12` was tested, and the outcome was “inactive”.
In the case of `CCOc1ccc2c(c1)C(C)=CC(C)(C)N2`, the AC50 is reported as 15.1 µM (active).

Reference: PubChem BioAssay (EPA / NIEHS)
